S1P2 ag – activates the human S1P2 receptor. O95136. S1P2-expressing cell line, agonist reporter read-out. activation, % at 4.5 µM. hit rate 0.46% among 97,000; in the data active = activation above about 16%;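 note: 0% = vehicle low control and 100% = maximal reference agonist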
Target sequence (O95136 whole entry, looked up): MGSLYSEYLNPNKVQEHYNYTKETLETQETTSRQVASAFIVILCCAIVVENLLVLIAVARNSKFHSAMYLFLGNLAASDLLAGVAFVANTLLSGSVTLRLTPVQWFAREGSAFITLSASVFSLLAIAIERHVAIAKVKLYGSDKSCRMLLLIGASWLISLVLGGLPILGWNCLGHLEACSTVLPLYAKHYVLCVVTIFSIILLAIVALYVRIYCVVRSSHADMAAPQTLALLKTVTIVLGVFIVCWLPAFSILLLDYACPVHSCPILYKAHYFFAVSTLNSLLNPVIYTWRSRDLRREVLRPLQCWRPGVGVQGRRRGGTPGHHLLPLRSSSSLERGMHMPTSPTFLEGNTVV
GALR2 ag – activates the human galanin receptor 2. O43603. GALR2-expressing cells, agonist activation read-out. activation, % (no concentration beside the values). hit rate 0.48% among 140,000; in the data active = activation above about 5%, passing the limit was not always enough;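 note: 0% = vehicle buffer wells and 100% = reference agonist at full effect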
GALR2 blocker – blocks the human galanin receptor 2 | AID 828 | GALR2-expressing cells, antagonist mode | inhibition, % at 4 µM | hit rate 0.39% among 140,000; in the data active = inhibition above about 27%;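 note: cells stimulated with galanin 1-16 at roughly its EC80; 0% = agonist challenge control and 100% = basal control without agonist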
S1P2 antag – antagonists of human S1P2 receptor; O95136; inhibition, % at 5 µM; AID 736; hit rate 0.21% among 97,000; cell-based S1P2 antagonist assay, inhibition at 5 uM; in the data active = inhibition above about 45%;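 note: CRE beta-lactamase reporter cells expressing human S1P2 stimulated with S1P; 0% = agonist at EC80 alone and 100% = agonist plus reference antagonist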
GALR2 ag confirm – confirmation of human galanin receptor 2 (GALR2) agonists. shares compounds with GALR2 ag. GALR2-expressing cells, agonist activation. activation, % at 5.6 µM. hit rate 10% among 460. AID 864; in the data active = activation above about 8.4%;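 note: 0% = buffer-only vehicle wells and 100% = full reference agonist response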
BLA activ ctr – activates beta-lactamase reporter in GALR2 agonist counterscreen. hit rate 10% among 460. CHO NFAT-bla reporter, beta-lactamase FRET activation. shares compounds with GALR2 ag. activation, % at 5.6 µM;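 active = activation above the screen-wide mean activation plus 3 SD, cut at about 8% in these data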;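 note: 0% = DMSO with PBS wells and 100% = thapsigargin positive control wells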
The depositor's hits bear a star. Rows were chosen to be rich in hits. Some 1.2% of all compounds tested hit in one or more screens of this group.

For COc1ccccc1NC(=O)COc1ccccc1 the results were S1P2 ag -4, GALR2 ag -1, GALR2 blocker 4 and S1P2 antag 14.
`O=C(CC12CC3CC(CC(C3)C1)C2)Nc1cccc2ncccc12` gave S1P2 ag -3, GALR2 ag 23*, GALR2 blocker -8, S1P2 antag -7, GALR2 ag confirm 0 and BLA activ ctr -1.
`Cc1cccc(S(=O)(=O)c2c(N)n(/N=C/c3ccco3)c3nc4ccccc4nc23)c1` gave S1P2 ag -9, GALR2 ag 54*, GALR2 blocker 0, S1P2 antag 15, GALR2 ag confirm 0 and BLA activ ctr -1.
`Cc1nn(C)c(C)c1S(=O)(=O)N(CC(=O)NCc1cccs1)c1ccc(C(C)C)cc1` gave GALR2 ag 0 and GALR2 blocker -8.
For O=C(CSc1nnnn1-c1cccc(Cl)c1)Nc1ccc2c(c1)CCC2 the results were GALR2 ag 8.8*, GALR2 blocker -3, GALR2 ag confirm 6 and BLA activ ctr 6.
COc1ccc2[nH]c(=O)c(CN(CCCN(C)C)C(=O)Nc3ccccc3)cc2c1 was read as S1P2 ag -3, GALR2 ag -1, GALR2 blocker -1 and S1P2 antag 13.
For CC(C)Cn1[nH]c2c3c(ccc2c1=O)C(=O)c1ccccc1C3=O the results were S1P2 ag 2, GALR2 ag 0, GALR2 blocker 2 and S1P2 antag 16.
CO/N=C/c1cc([N+](=O)[O-])ccc1Sc1ccc(C)cc1 was read as S1P2 ag -10, GALR2 ag 0, GALR2 blocker 1 and S1P2 antag -6.
For CCOc1ccc(Nc2nc(Cc3nnc(SCC(=O)NCc4ccco4)n3CC)cs2)cc1 the results were S1P2 ag -6, GALR2 ag 12*, GALR2 blocker -17, S1P2 antag -11, GALR2 ag confirm 12* and BLA activ ctr 27*.
For C=CCn1c(=O)c(C#N)cc2c(=O)n3ccccc3nc21 the results were S1P2 ag 60*, GALR2 ag 21*, GALR2 blocker -31 and S1P2 antag -59.
Screening CN1CC(c2ccc(Cl)c(Cl)c2)[C@@]2(COc3ccccc3C2=O)[C@@]12C(=O)Nc1ccccc12 (stereo partly specified) returned S1P2 ag -6, GALR2 ag -3, GALR2 blocker 19 and S1P2 antag 13.
N#Cc1c(N)n(C2CCCCC2)c2nc3ccccc3nc12 was read as S1P2 ag 22*, GALR2 ag 17*, GALR2 blocker -10 and S1P2 antag -45.
Screening Cc1cc(C(=O)COC(=O)c2ccccc2O)c(C)n1Cc1cccs1 returned S1P2 ag 0, GALR2 ag -3, GALR2 blocker -1 and S1P2 antag -11.
For COc1cc(-c2nnc(COC(=O)CSc3cc(C)c4ccccc4n3)o2)cc(OC)c1OC the results were S1P2 ag 0, GALR2 ag -1, GALR2 blocker 4 and S1P2 antag -17.
COC(=O)/C(=C/Nc1ccc(O)cc1)[N+](=O)[O-] was read as S1P2 ag -1, GALR2 ag 10, GALR2 blocker 4, S1P2 antag -10, GALR2 ag confirm -1 and BLA activ ctr -4.
Screening Cn1cccc1/C=C1\SC(=O)N(c2ccc(O)cc2)C1=O returned GALR2 ag 0 and GALR2 blocker 2.
For COc1ccc(COc2cc(-c3cccc(OC)c3)nc3ccc(NC(=O)c4ccc(C)cc4)cc23)cc1 the results were GALR2 ag -2 and GALR2 blocker 13.
Screening CC(C)CCCC(C)NS(=O)(=O)Cc1ccccc1 (stereo unspecified) returned S1P2 ag -4, GALR2 ag -2, GALR2 blocker -8 and S1P2 antag -1.
Screening CCCCOc1ccccc1NC(=O)Cn1c(-c2nonc2N)nc2ccccc21 returned GALR2 ag 7.8* and GALR2 blocker 18.
`O=C(Nc1ccncc1)c1ccc2c(c1)C(=O)N(C1CCCCC1)C2=O` gave S1P2 ag -4, GALR2 ag 36*, GALR2 blocker -4, S1P2 antag -5, GALR2 ag confirm -1 and BLA activ ctr -3.
O=S(=O)(c1cccc(C(F)(F)F)c1)N1CCN(c2ccccc2)CC1 was read as S1P2 ag -3, GALR2 ag 12*, GALR2 blocker -9, S1P2 antag 1, GALR2 ag confirm -1 and BLA activ ctr -3.
For Nc1nc(SCc2ccc([N+](=O)[O-])cc2)nc2nc3c(cc12)CCCC3 the results were GALR2 ag 5.1* and GALR2 blocker -4.
For NC(CC(=O)OC1CCCCC1)C(=O)OC1CCCCC1 (stereo unspecified) the results were S1P2 ag 2, GALR2 ag 8, GALR2 blocker -3, S1P2 antag 9, GALR2 ag confirm -1 and BLA activ ctr -1.
Cc1ccccc1NC1=CC(=O)CC(C)(C)C1 was read as S1P2 ag -4, GALR2 ag -3, GALR2 blocker 7 and S1P2 antag -5.
`COc1ccc(N2C(=O)CC2(C#N)c2ccc(OCc3ccccc3)cc2)cc1` (stereo unspecified) gave GALR2 ag 1 and GALR2 blocker 5.
Screening CCCn1nc(NC(=O)c2cccs2)c2cc3cc(OC)ccc3nc21 returned S1P2 ag 5, GALR2 ag 9, GALR2 blocker -12, S1P2 antag -16, GALR2 ag confirm 1 and BLA activ ctr 2.
Screening CC(C)Cn1c(N)c(C(=O)COC(=O)c2ccc3c(c2)OCCO3)c(=O)n(C)c1=O returned S1P2 ag -2, GALR2 ag 0, GALR2 blocker 7 and S1P2 antag 20.
Screening N#CCCCSc1nnnn1-c1cccc(Cl)c1 returned S1P2 ag -2, GALR2 ag -4, GALR2 blocker -7 and S1P2 antag -9.
Screening Cn1c(C(=O)N2CCCC2)cc2c(=O)n(C)c3ccccc3c21 returned S1P2 ag 21*, GALR2 ag -1, GALR2 blocker -15 and S1P2 antag -25.
`CCC(CC)c1nnc(NC(=O)c2cc(C(=O)OC)cc([N+](=O)[O-])c2)s1` gave GALR2 ag -2 and GALR2 blocker -6.
COC(=O)c1cn[nH]c1NC(=S)Nc1ccccc1C was read as S1P2 ag 57*, GALR2 ag 0, GALR2 blocker -3 and S1P2 antag -1.
`Cc1ccc(NC(=O)Cn2c(-c3ccc(F)cc3)cnc2SCC(=O)Nc2c(C)cccc2C)cc1` gave GALR2 ag 3 and GALR2 blocker 11.
`CC(=O)Nc1ccc2[nH]c(C)c(CC=C(Cl)Cl)c(=O)c2c1` gave S1P2 ag -2, GALR2 ag 14*, GALR2 blocker 7, S1P2 antag -17, GALR2 ag confirm -1 and BLA activ ctr -4.

Screens deposited in PubChem BioAssay by The Scripps Research Institute Molecular Screening Center.
